Assay results from the supplement of paper PMC3334620.
In all, about 33,000 sequences were measured (“E-score (-0.5 to 0.5)”: median about -0.035, highest 2% from about 0.35 on). This excerpt belongs to a sample that is enriched for the highest values.

biological target: T1, Pdr3 (UniProt P33200); test: PBM E-score (8-mer binding enrichment) (E-score (-0.5 to 0.5)); higher = stronger / more preferred TF binding; conditions: protein concentration: 200 nM; construct: GST-full length
T1 sequence: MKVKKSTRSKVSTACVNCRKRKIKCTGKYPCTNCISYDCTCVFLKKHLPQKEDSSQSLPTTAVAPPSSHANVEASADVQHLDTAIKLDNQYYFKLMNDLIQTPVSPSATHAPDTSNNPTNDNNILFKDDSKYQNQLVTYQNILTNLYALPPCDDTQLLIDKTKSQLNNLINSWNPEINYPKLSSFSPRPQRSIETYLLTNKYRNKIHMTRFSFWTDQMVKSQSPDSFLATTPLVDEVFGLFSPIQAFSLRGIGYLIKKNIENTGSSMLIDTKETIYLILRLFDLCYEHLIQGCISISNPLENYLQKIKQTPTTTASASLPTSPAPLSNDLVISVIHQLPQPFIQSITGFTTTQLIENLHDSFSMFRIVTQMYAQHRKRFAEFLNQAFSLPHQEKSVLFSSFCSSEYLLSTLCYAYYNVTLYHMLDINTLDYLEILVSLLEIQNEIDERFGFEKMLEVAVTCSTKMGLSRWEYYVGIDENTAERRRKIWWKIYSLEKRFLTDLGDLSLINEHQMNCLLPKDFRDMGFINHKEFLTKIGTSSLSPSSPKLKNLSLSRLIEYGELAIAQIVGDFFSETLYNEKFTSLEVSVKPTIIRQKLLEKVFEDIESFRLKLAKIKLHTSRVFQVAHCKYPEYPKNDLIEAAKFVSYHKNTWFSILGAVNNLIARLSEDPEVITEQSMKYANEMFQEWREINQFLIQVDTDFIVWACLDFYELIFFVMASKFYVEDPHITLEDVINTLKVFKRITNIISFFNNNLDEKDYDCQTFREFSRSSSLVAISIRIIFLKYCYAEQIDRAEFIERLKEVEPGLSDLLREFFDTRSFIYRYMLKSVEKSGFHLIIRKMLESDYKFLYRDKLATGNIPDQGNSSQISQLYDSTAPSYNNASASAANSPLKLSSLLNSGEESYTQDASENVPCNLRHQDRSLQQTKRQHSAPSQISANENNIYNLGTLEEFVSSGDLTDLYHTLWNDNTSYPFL
Description: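 Universal 'all 10-mer' protein binding microarrays (Agilent AMADID 015681) probed with GST-tagged S. cerevisiae TFs (full-length or DBD) made by in vitro transcription/translation (PURExpress), about 100-200 nM. Bound TF was detected with fluorescent anti-GST. Each ungapped 8-mer (which stands for itself and its reverse complement) is scored by the PBM enrichment score (E-score), a modified Wilcoxon-Mann-Whitney statistic from -0.5 to +0.5, computed with the Universal PBM Analysis Suite. Scale: above 0.35 generally sequence-specific binding.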

Row | Sequence | PBM E-score
1 | GTGGTTCA | 0.0321
2 | AACGCATC | -0.139
3 | GTCTCGGA | 0.306
4 | GGGAACTA | 0.0485
5 | CTTCCGGA | 0.451
6 | CTGCGGAA | 0.357
7 | ACGGATAT | 0.305
8 | ATGACGGC | 0.141
9 | ACTCTGCA | -0.125
10 | CCGGGTTA | 0.353
11 | CCAACTGC | 0.0661
12 | CTCGCGGC | 0.171
13 | GCGCGCGC | 0.388
14 | ATCCTTGG | -0.0819
15 | GAACGGAC | 0.259
16 | CGGGAATC | 0.334
17 | CATGTGCG | 0.0377
18 | CCGGGACG | 0.365
19 | CGCTCGGA | 0.359
20 | GAGACCGA | 0.0506
21 | AGGGAATG | -0.0936
22 | GGCACCCC | -0.0993
23 | AGTCCGCA | 0.203
24 | TGGATAAA | 0.103
25 | AGCGGCGC | 0.137

Row | Sequence | PBM E-score
26 | CAGACCCG | 0.279
27 | TATACGGA | 0.221
28 | CCGCGGTA | 0.473
29 | ACGTCCCG | 0.279
30 | ACGGAGAC | 0.321
31 | CGCTTAAC | 0.0421
32 | ACCGTCAA | -0.00477
33 | ATTGCACC | -0.0754
34 | CTCGGCAG | 0.219
35 | CACCCGGG | 0.398
36 | CCCCTTTC | 0.00738
37 | CACTCCGG | 0.351
38 | AAGGGTCC | 0.205
39 | TTCCCCAA | -0.0249
40 | AATCCCGG | 0.407
41 | GGAACGGA | 0.431
42 | ACTGGAGC | -0.056
43 | CGGCTTGC | 0.197
44 | AACCGCCA | -0.0357
45 | ATGTCTAG | -0.064
46 | CTCTCGGA | 0.358
47 | ACAGTAAA | -0.0539
48 | CGATCGGA | 0.196
49 | ACATGAGG | -0.0733
50 | CATGAAAC | 0.0519

Row | Sequence | PBM E-score
51 | AACTTCCT | -0.108
52 | ACTTTGCA | 0.00219
53 | CCGGGTAC | 0.303
54 | CAATTCCA | 0.0797
55 | ACAGTTAC | -0.111
56 | AGTCGGCC | 0.13
57 | AGAGGGGC | -0.138
58 | CCACGTGA | -0.0844
59 | AAGGTTGC | -0.0716
60 | ACGCTGGG | -0.0598
61 | ACGGGGAA | 0.204
62 | TCTCGTCA | -0.0279
63 | TCAACACA | -0.0355
64 | CGGTGTAG | -0.0315
65 | TCGGACCA | 0.292
66 | CTTCCAAA | -0.155
67 | ACGGAAGA | 0.373
68 | ACTCCGCC | 0.343
69 | CGATCCCG | 0.361
70 | AGGCTAAA | -0.297
71 | TATCACGA | -0.126
72 | TGACGAAA | -0.112
73 | CCGGAGTC | 0.384
74 | CAATCCCA | -0.105
75 | GCGACCTA | 0.0108

Row | Sequence | PBM E-score
76 | CTCCGGAC | 0.382
77 | CGGGATAA | 0.408
78 | GGCACTAA | 0.156
79 | ATGGAGCG | 0.0393
80 | ACTACGGG | 0.118
81 | GGATCCGA | 0.399
82 | ATCGGCAT | 0.175
83 | GCCCGGAA | 0.459
84 | CTAATCTC | -0.0806
85 | CCCTGAGA | -0.165
86 | CCTCGGAC | 0.282
87 | CAAATGGC | -0.156
88 | GCGGCGCC | 0.353
89 | GGATTCCC | 0.231
90 | CACGGAAA | 0.449
91 | GCGGAAAA | 0.397
92 | ACTCCCCG | 0.306
93 | GAATCTCC | 0.225
94 | AGCCCGCT | -0.183
95 | GTAACGGA | 0.397
96 | GCGGGTCC | 0.243
97 | GTCGGATA | 0.218
98 | AAGAGCAA | -0.123
99 | ACCCAGTC | -0.0225
100 | CAGGGGGA | -0.286

Row | Sequence | PBM E-score
101 | GCTTCCAA | -0.143
102 | AGCTCCGG | 0.389
103 | GTTTCCGA | 0.429
104 | CTTCCGAC | 0.267
105 | ACCGCGAG | -0.00369
106 | AATCCGGC | 0.302
107 | AAATCCGT | 0.246
108 | GCGGATAC | 0.311
109 | CGGGACAC | 0.245
110 | ACGCCGGA | 0.289
111 | GCCCGGGA | 0.393
112 | CCACAGCG | -0.0122
113 | AATCCGCT | 0.16
114 | CCGGACGG | 0.396
115 | CTATCAGC | -0.156
116 | ACGGGCAC | 0.025
117 | ATCACCCA | -0.0491
118 | AACGCAGG | -0.0195
119 | GCCGGACA | 0.315
120 | CCGAAGCC | 0.245
121 | CACTTAGA | -0.119
122 | CGTATAGA | -0.231
123 | CCGATCCG | 0.371
124 | ACGGAAAC | 0.452
125 | ATCTCCTA | -0.245

Row | Sequence | PBM E-score
126 | GGGCGGTA | 0.195
127 | CTGCTCGA | -0.176
128 | AGGGAAAG | -0.106
129 | CCTCGAAA | -0.114
130 | ATTCCGGA | 0.481
131 | GGCGAGCA | 0.0206
132 | AAGATTGG | 0.014
133 | GTACGGAC | 0.278
134 | GCGTGGAA | 0.0102
135 | GGCCGGAA | 0.431
136 | AATCCCGT | 0.409
137 | ATCTTCCG | 0.376
138 | GACCTAGA | -0.115
139 | ATCCCGCC | 0.322
140 | CATGATTA | 0.0563
141 | GGCGCGGA | 0.352
142 | GTTCCCCA | -0.173
143 | GCGTACGA | -0.0757
144 | ACGGCACA | -0.0224
145 | CATCTACC | 0.0434
146 | AGAGGCCG | -0.105
147 | TGGCGAAA | -0.0244
148 | GGCGGACA | 0.185
149 | CTCGGATA | 0.273
150 | GTTGCCTA | 0.0329

Row | Sequence | PBM E-score
151 | AGAGAGTC | -0.249
152 | AGGCTTTC | -0.203
153 | ATTACGGC | 0.0318
154 | GTCCGTAA | 0.191
155 | CCGGGTCC | 0.365
156 | TATCCCGA | 0.305
157 | AATCATGT | -0.0895
158 | GGAATGTA | 0.339
159 | ATTTCCTC | 0.154
160 | CGGCGAAG | 0.154
161 | CGCTTCCC | 0.0936
162 | CGCCAGTA | 0.00965
163 | CTAGGAAC | -0.0409
164 | GGTTCCCA | -0.0344
165 | AATTCGGG | 0.153
166 | AGAAGCCG | 0.213
167 | GAACATAC | 0.0175
168 | TCGGATAA | 0.307
169 | CTCTTTCC | 0.141
170 | CGAGCGGC | 0.228
171 | CCACGGCG | 0.182
172 | CAATCCCC | 0.0676
173 | AACTGCGC | -0.146
174 | ACGGAATA | 0.445
175 | GGAAGATA | 0.234

Row | Sequence | PBM E-score
176 | GTCTAGGA | -0.256
177 | TCAAGGAA | -0.0766
178 | AGCACCCT | -0.284
179 | GATTCCAA | -0.0548
180 | CTATTGAC | -0.153
181 | AACACCCC | 0.0302
182 | CGTTCCTC | 0.194
183 | AGCTTCCG | 0.416
184 | AGAACTCC | 0.0347
185 | CTCGTAGC | -0.167
186 | ACTCAGCC | -0.146
187 | AAGCAAAG | -0.213
188 | TCCCCCGA | 0.0813
189 | CGGATCAC | 0.391
190 | ACCCGTAT | 0.0405
191 | GGGTTGAC | 0.0502
192 | CTGCCCCA | -0.045
193 | AACGGAAG | 0.423
194 | AATATTTG | 0.0496
195 | TGACGGAA | 0.445
196 | ACTACCGA | -0.0714
197 | CAAGGTAC | -0.25
198 | TGCCGAAA | 0.118
199 | GTACGGTA | 0.0177
200 | ATCCGCCC | 0.251

Row | Sequence | PBM E-score
201 | GGCGGGAA | 0.198
202 | ACCAGTAT | 0.0888
203 | GCCTCTTA | -0.109
204 | AAACCTCA | 0.109
205 | CCTCGGAA | 0.442
206 | AACAACAC | 0.0662
207 | CGTGATTA | 0.0343
208 | CCCAGATC | -0.145
209 | AGGAACGA | -0.1
210 | CAATTCCC | 0.133
211 | AGCAGACT | -0.189
212 | CATTCGGC | 0.145
213 | AAGGAAGC | -0.0529
214 | CGGATATA | 0.346
215 | ATTTTCCG | 0.432
216 | CTTGACTA | -0.119
217 | CGAGCGCG | 0.273
218 | CTGATAGA | -0.118
219 | AGCTGCTG | -0.0512
